Source: PMC4336329 (PLoS ONE, 2015)
The whole screen tested about 310,000 compounds, of which about 14,000 (4.5%) showed an effect of 50% or more. The effect is printed as a negative number. The sample holds strong results, similar compounds and a random draw of the others, so the mix is not that of the screen.

Each compound was assayed against human ether-à-go-go-related gene (hERG) potassium channel (human, UniProt Q12809) (assay: primary screen, population patch clamp on CHO cells stably expressing hERG; higher = less effect of the substance).
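Further: peak tail current of the secondary pulse compared with the same well before compound.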

Sequence of human ether-à-go-go-related gene (hERG) potassium channel (Q12809 whole entry, looked up): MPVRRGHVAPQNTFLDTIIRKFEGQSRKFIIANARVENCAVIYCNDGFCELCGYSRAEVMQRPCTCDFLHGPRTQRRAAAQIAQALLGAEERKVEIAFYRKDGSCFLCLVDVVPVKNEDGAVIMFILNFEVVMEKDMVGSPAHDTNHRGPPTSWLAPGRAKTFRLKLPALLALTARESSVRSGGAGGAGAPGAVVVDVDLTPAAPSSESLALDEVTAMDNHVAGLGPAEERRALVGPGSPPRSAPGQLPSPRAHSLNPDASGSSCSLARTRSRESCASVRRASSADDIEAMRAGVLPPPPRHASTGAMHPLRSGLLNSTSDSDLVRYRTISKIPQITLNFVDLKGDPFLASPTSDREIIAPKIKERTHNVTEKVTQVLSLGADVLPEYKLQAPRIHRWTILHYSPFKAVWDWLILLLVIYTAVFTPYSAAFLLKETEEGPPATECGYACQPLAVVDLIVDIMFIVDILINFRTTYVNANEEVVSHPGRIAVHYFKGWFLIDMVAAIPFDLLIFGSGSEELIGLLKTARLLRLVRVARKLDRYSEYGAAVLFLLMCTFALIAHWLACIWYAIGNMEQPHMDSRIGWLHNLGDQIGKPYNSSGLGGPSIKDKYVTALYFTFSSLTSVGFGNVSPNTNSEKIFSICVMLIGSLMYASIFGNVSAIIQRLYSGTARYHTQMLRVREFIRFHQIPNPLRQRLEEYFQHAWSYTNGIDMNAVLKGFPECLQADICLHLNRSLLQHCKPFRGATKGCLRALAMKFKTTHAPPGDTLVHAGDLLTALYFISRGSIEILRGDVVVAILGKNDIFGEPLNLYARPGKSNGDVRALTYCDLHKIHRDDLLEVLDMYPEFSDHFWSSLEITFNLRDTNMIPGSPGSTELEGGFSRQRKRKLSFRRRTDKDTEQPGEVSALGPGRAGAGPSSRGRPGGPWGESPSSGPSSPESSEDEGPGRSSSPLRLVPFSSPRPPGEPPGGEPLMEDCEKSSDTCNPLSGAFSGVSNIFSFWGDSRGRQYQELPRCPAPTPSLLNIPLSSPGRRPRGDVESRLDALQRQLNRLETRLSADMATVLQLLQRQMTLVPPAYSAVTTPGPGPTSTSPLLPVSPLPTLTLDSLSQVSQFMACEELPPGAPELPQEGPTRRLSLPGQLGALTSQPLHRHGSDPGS

Row | SMILES | hERG current change (%, negative = inhibition) at 10uM [%]
1 | c1ccc(Cc2noc(CN3CCN(Cc4ccc5c(c4)OCO5)CC3)n2)cc1 | -28.1
2 | Cc1cc(C)n(-c2cccc(CN(C)Cc3nc(-c4cnccn4)no3)c2)n1 | 10.8
3 | NC(=O)CC(NC(=O)Cc1ccc(Cl)cc1)c1ccc(NC2CC3CCC2C3)c([N+](=O)[O-])c1 (stereo not shown) | -3.01
4 | COc1ccc(OCC(O)CNC(C)c2ccccc2)cc1.Cl (stereo not shown) | 5.12
5 | O=C(CSc1nnc(COc2ccccc2)n1Cc1ccco1)c1ccc(F)cc1 | -21.1
6 | COc1ccc(C(=O)N/C(=C\c2cccc3ccccc23)C(=O)N2CCN(C)CC2)cc1OC | -50.6
7 | COc1ccc(/C=N/Nc2ccccn2)c(OC)c1OC | 3.27
8 | CCCCc1cc(=O)oc2cc(OC(C)C(=O)NCc3ccccn3)c(Cl)cc12 (stereo not shown) | -13.6
9 | C/C(=N\NC(=O)Nc1ccccc1)c1ccccc1 | 9.14
10 | O=C(CN1CCOCC1)Nc1ncc(Cc2cccc(Cl)c2Cl)s1 | -51.4
11 | O=C(CSc1oc(-c2cccs2)nc1S(=O)(=O)c1ccccc1)NC1CCCCC1 | 17.7
12 | CC(C)(C)c1ccccc1OCC(O)CN1CCN(c2ccccn2)CC1.Cl (stereo not shown) | -48.8
13 | Cc1ccc(Nc2nc(N)nc(CN3CCN(Cc4ccc5c(c4)OCO5)CC3)n2)cc1 | -73.3
14 | Cl.O=C(NCCCn1ccnc1)c1ccc(S(=O)(=O)N2CCCCCC2)cc1 | -7.07
15 | Cc1nc2ccc(C(=O)N/N=C/c3ccccc3O)cc2[nH]1 | 9.25
16 | COc1cc(NS(=O)(=O)c2ccc(N/C=C(\C#N)c3nc4cc(Cl)ccc4o3)cc2)nc(OC)n1 | -7.44
17 | O=C(Cn1cc(C(=O)C2CCCCC2)c2ccccc21)NCC1CCCO1 (stereo not shown) | -14.8
18 | COc1ccc(CN(C)CC2CCCN(CCc3ccc(F)cc3)C2)cc1OC (stereo not shown) | -64.8
19 | COc1ccc(-n2cc(CN3CCC(OC)CC3)c(-c3cccc(F)c3)n2)cc1 | -13.5
20 | Cc1ccc2nc(NC(=O)CSCC(=O)OCC(=O)c3ccc(Br)cc3)sc2c1 | 16.5

Row | SMILES | hERG current change (%, negative = inhibition) at 10uM [%]
21 | Cc1cc(C)c(C(=O)O)c(Cl)n1 | 5.94
22 | CCOC(=O)N1CCN(c2cc(C)nc3nc(C)nn23)CC1 | -32.9
23 | Cc1ccc(C(=O)Oc2coc(CSc3nnc(NC(=O)C4CC4)s3)cc2=O)cc1 | 16.6
24 | c1cncc(CNc2ncnc3sc4c(c23)CCCC4)c1 | -78
25 | CC1(C)CC(=O)C2=C(C1)OC(N)=C(C#N)C21CCN(C(=O)OCc2ccccc2)CC1 | -2.49
26 | CC(Sc1nnc(-c2cccs2)n1Cc1ccccc1)C(=O)NCc1ccc2c(c1)OCO2 (stereo not shown) | -55.9
27 | CCCn1nnc(NC(=O)c2ccc(Cl)cc2Cl)n1 | 2.23
28 | CNC(=O)c1c(I)c(C(=O)NCC(=O)Nc2c(I)c(C(=O)O)c(I)c(C(=O)NCCO)c2I)c(I)c(N(C)C(C)=O)c1I | 6.45
29 | Cc1nc(NS(=O)(=O)c2ccc(Cl)s2)c2c3c(sc2n1)CCCC3 | -28.7
30 | O=C(CCC(=O)Nc1ccc(F)cc1)N/N=C/c1ccc(F)cc1 | 13.1
31 | COc1ccc(CN(C)C(=O)COC(=O)c2ccc3c(c2)OCO3)cc1OC | -3.84
32 | O=C1N(Cc2cccnc2)C[C@@H]2C[C@@H](c3ccc(-c4ccccc4)cc3)N3CCC[C@@]123 | -71.3
33 | COc1ccc(/C(O)=C2/C(=O)C(=O)N(CCN(C)C)C2c2ccc(C)cc2)cc1Cl (stereo not shown) | 5.16
34 | CSc1nnc(-c2ccc(Br)s2)n1C | 1.98
35 | CC(C)CNC(=O)c1nn(Cc2ccccc2)c(=O)c2ccccc12 | -16
36 | CCCCc1cc(=O)oc2cc(OCC(=O)N[C@@H](Cc3ccccc3)C(=O)O)ccc12 | 6.13
37 | O=C(CNC(=O)c1ccccc1)NCCc1ccc(O)c(O)c1 | 1.15
38 | COc1cccc(C(=O)Nc2cc(NC(=O)c3ccco3)ccc2OC)c1 | -5.19
39 | Cc1cc(C(F)F)n2ncc(C(=O)NC3CCCCCC3)c2n1 | -11.5
40 | C=CCc1ccc(OCCn2cncn2)c(OC)c1 | 7.93

Row | SMILES | hERG current change (%, negative = inhibition) at 10uM [%]
41 | CCOC(C(=O)OCC(O)CN(CC)CC)(c1ccccc1)c1ccccc1.Cl (stereo not shown) | -5.25
42 | CCOc1cccc(CN2CCCC(C(=O)Nc3ccc(-c4ccn[nH]4)cc3)C2)c1O (stereo not shown) | -29.5
43 | COC(=O)C1C2C=CC3(CN(c4ccc(Cl)c(F)c4)C(=O)C13)O2 (stereo not shown) | 4.99
44 | Cc1ccccc1CNC(=O)CCCn1ncn2c(cc3occc32)c1=O | -14.7
45 | CC(C)(C)C(=O)CN1C(=O)NC2(CCCc3ccccc32)C1=O (stereo not shown) | 14
46 | Cc1csc(C2=C(O)CN(CCc3ccccc3)C2=N)n1 | 1.95
47 | O=C(NCCc1ccccc1)c1c(O)c2cccc3c2n(c1=O)CC3 | 1.79
48 | CCc1ccc(OCC(=O)N/N=C\c2ccco2)c([N+](=O)[O-])c1 | -67.4
49 | O=C(Nc1ccc(F)cc1F)c1ccco1 | 2.94
50 | CC#CCC(CC#CC)c1nc2ccccc2c(=O)n1N | -1.36
51 | O=c1[nH]c(=O)n(Cc2ccc(F)cc2)c(O)c1C=NCCCn1ccnc1 | 4.08
52 | COc1ccc(C(=O)N2CCN(Cc3ccc4c(c3)OCO4)CC2)cc1[N+](=O)[O-] | -44.6
53 | CC(C)Oc1cccc(C(=O)C2CCCN(C(=O)c3ccc4c(c3)OCO4)C2)c1 (stereo not shown) | -26.9
54 | O=C(NCCc1ccccc1Cl)C1CCC(=O)N(CCCc2ccccc2)C1 (stereo not shown) | -34.1
55 | O=C(NCc1cccnc1)c1ccc(-c2cc3ccccc3oc2=O)cc1 | 4.65
56 | COc1ccc(-n2cc(-c3ccccc3)c3c(NCCCN4CCOCC4)ncnc32)cc1 | -65
57 | Fc1ccc(Cn2nnnc2C(c2cccs2)N2CCCCCC2)cc1 (stereo not shown) | -11.2
58 | CCOC(=O)c1cc(CC)sc1NC(=O)C1CC1 | -7.16
